Most compounds without a hit are left out; they make up all but 0.51% or so of the library.
E coli growth-1: counter-screen for AddAB inhibitors: E. coli growth inhibition | 0.27% of 330,000 active | E. coli V3065 growth, OD600 absorbance, 18 h | inhibition, % at 11.9 µM;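 active = inhibition above the campaign's mean inhibition across all tested compounds plus 3 SD, cut at about 9.9% in these data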;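 note: uninfected addAB+ strain grown without phage in ampicillin broth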
AddAB inh: less growth of phage-infected E. coli with AddAB | E. coli expressing H. pylori AddAB, absorbance growth | inhibition, % at 11.9 µM | 0.29% of 330,000 active; in the data active = inhibition above about 12%
phage Ecoli inh: E. coli growth loss with phage present; growth absorbance; inhibition, % at 11.9 µM; 0.26% of 360,000 active; in the data active = inhibition above about 11%
p-CIP stab down: lowers stability of the mouse p/CIP coactivator protein. F442A p/CIP-EGFP cells, EGFP fluorescence, 16 h. 0.01% of 290,000 active. AID 1984. decrease of EGFP signal, % at 10 µM. Q05BA5;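 active = EGFP signal decrease of at least 30% at 10 µM or well 3 SD below plate mean, unless failing retest; inactive = the rest, including hits failing retest or dose response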
E coli growth-2: blocks Escherichia coli growth; OD600, 23 h; hits give low values; OD600 absorbance (concentration not given with the values); 0.21% of 330,000 active; AID 1053175;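 active = OD600 absorbance below the run mean of sample wells minus 3.6 SD, in any replicate, cut at about 0.56 in these data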
Tat transport: E. coli Tat transport inhibition | E. coli MC4100 TorA-mCherry Tat export, fluorescence | inhibition, % at 10 µM | 0.036% of 340,000 active;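 active = mean replicate inhibition at least 50% and at least half of replicates individually reaching 50%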;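 note: exported cargo escapes ClpAP degradation while cytoplasmic cargo is degraded and loses fluorescence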
Numbers stand for hits; – = inactive; · = no result given.

SMILES	E coli growth-1	AddAB inh	phage Ecoli inh	p-CIP stab down	E coli growth-2	Tat transport
Cc1conc1NC(c1cccs1)c1ccc2cccnc2c1O (stereo unspecified)	13.1	12.6	·	–	·	·
COc1ccc(CCNC(=O)c2cc3c(F)cccc3s2)cc1OC	–	–	–	–	–	–
CCN1C(=O)[C@@H]2[C@@H](c3ccc(-c4ccc(C(C)=O)cc4)cc3)N3CCC[C@@]3(C(=O)OC)[C@@H]2C1=O	–	–	–	·	·	–
O=c1c(O)c(-c2cc(O)c(O)c(O)c2)oc2cc(O)cc(O)c12	10	–	–	·	·	–
COc1cccc(NC(=O)CN(C)C(=O)c2ccc3c(c2)C(=O)N(CCC(C)C)C3=O)c1	–	–	–	·	–	–
CCC(=O)NC(C)c1cc(Cl)c2cccnc2c1O (stereo unspecified)	–	–	–	·	–	–
Oc1c(Br)cc(Br)cc1/C=N/Nc1ccc(Cl)nn1	–	–	–	–	·	–
CN(Cc1ccc(Cl)cc1)C(=O)c1ccc2ccccc2n1	–	–	–	–	–	–
Cc1cc(Cl)ccc1NC(=S)NCCC(c1ccccc1)c1ccccc1	13	–	–	–	–	–
CCn1cc(C(=O)O)c(=O)c2cc(OC)ccc21	–	–	–	–	0.526	–
O=C(NCc1ccc(Cl)cc1)C1CCN(S(=O)(=O)c2cccc3nonc23)CC1	–	–	–	–	0.534	–
CCCC(=O)Nc1cc(C)cn(Cc2c(F)cccc2Cl)c1=O	–	–	–	–	–	–
COc1ccc(NC(=O)NNC(=O)c2ccc3ccccc3c2O)c(OC)c1	–	–	11.8	–	–	–
O=[N+]([O-])c1ccc(-c2cccnc2)cc1	·	·	–	·	0.525	–
COc1ccc(CCNC(=O)c2ccc3c(c2)N(Cc2ccc(F)cc2)CCS3)c(OC)c1	–	–	–	–	–	–
CC(C)CNC(=O)COC(=O)c1ccc2c(c1)C(=O)N(Cc1ccco1)C2=O	–	–	–	–	–	–
COCCCn1c(=O)/c(=C\c2ccccc2OC(F)F)s/c1=C(/C#N)C(=O)N1CCOCC1	–	–	–	–	·	–
CN(C)c1ccc(/C=C/c2ccc3ccccc3[n+]2C)cc1	18.1	27.9	–	–	0.294	–
O=C(Nc1ccc(N2CCCC2)c(Cl)c1)c1ccc([N+](=O)[O-])o1	·	·	–	–	–	–
CO[C@H]1C=CO[C@@]2(C)Oc3c(C)c(O)c4c(O)c(c(C=NN5CCN(C6CCCC6)CC5)c(O)c4c3C2=O)NC(=O)C(C)=CC=C[C@H](C)[C@H](O)[C@@H](C)[C@@H](O)[C@@H](C)[C@H](OC(C)=O)[C@@H]1C	·	·	·	–	·	·
O=C(NN=Cc1ccco1)C(=O)Nc1cccc(C(F)(F)F)c1	·	·	–	·	·	·
CSc1cccc(NC(=S)NN/C(=N/S(=O)(=O)c2ccccc2)N2CCCC2)c1	·	·	–	·	·	·
O=C(NNC(=S)NC(=O)c1cccnc1)c1ccc(Cl)cc1	–	–	–	–	0.53	–
CC1(C)CC(=O)C2=C(C1)OC(=O)C2(NC(=O)c1cccs1)C(F)(F)F (stereo unspecified)	–	–	–	–	–	–
Cc1ccc(NC(=O)Nc2cccc([N+](=O)[O-])c2)cc1F	–	–	–	–	0.48	–
SMILES	E coli growth-1	AddAB inh	phage Ecoli inh	p-CIP stab down	E coli growth-2	Tat transport
O=C(CSCc1ccccc1)Nc1cc([N+](=O)[O-])ccc1F	–	–	–	–	–	–
O=C(Nc1ccc(OC(F)(F)F)cc1)Nc1cccc([N+](=O)[O-])c1	–	–	–	–	0.39	–
Cn1ccnc1SCC(=O)c1ccc(O)cc1	–	–	–	–	–	–
Cc1cc([N+](=O)[O-])ccc1NC(=O)Nc1ccc(F)cc1F	–	–	–	–	0.51	–
O=C(O)c1sccc1Oc1ccc(F)cc1[N+](=O)[O-]	–	–	–	–	·	–
COc1ccc(NC(=O)NNC(=O)c2cc3ccccc3cc2O)cc1	10.4	–	–	–	–	–
Cc1cccc(C(=O)CC(=O)c2cc(Cl)ccc2O)c1	–	–	·	–	0.472	–
COc1ccc(-n2c(Cc3cccn3C)nnc2SCC(=O)Nc2ccc(C(C)=O)cc2)cc1	–	–	–	–	–	56
C(=C\c1ccco1)/c1nc2ccccc2[nH]1	–	–	–	–	–	–
COc1ccc(CN2CCN(Cc3ccc(C(F)(F)F)cc3)CC2)c(OC)c1	–	–	–	–	–	–
O=C(Nc1cccc([N+](=O)[O-])c1)c1ccncc1	–	–	–	–	–	–
CCCCN1C(=O)C(CC(=O)NCc2ccco2)CC(C(=O)N(CC)CC)=C1C (stereo unspecified)	·	·	–	·	·	·
O=C(O)CC(c1ccc(C(F)(F)F)cc1)N1Cc2ccccc2C1=O (stereo unspecified)	–	–	–	–	–	–
O=C1C=C(NCc2ccccc2)c2ccccc2C1=O	·	·	–	–	0.465	–
Cc1csc(N=Cc2ccc([N+](=O)[O-])o2)n1	·	·	12	·	·	·
Fc1ccc(NC(=S)Nc2ccc(Cl)cc2)cc1	–	–	–	–	0.52	–
CC[n+]1c(/C=C2\Sc3ccccc3N2C)ccc2cccc(C)c21	·	·	–	–	0.335	–
O=C1CC(c2ccc(S(=O)(=O)NCc3ccncc3)cc2)CN1 (stereo unspecified)	–	–	12.5	–	–	–
O=C(Nc1cccc(Cl)c1)c1cc(N=Nc2ccc([N+](=O)[O-])cc2Cl)ccc1O	–	–	–	–	0.5	–
OC(CNCC(c1ccc(Cl)cc1Cl)c1c[nH]c2ccccc12)c1ccccc1 (stereo unspecified)	–	–	–	–	0.45	–
Cc1ccc(NC(=O)C2CCCN(c3ncccn3)C2)cc1F (stereo unspecified)	9.8	–	–	–	–	–
N=c1n(Cc2ccccc2)c2ccccc2n1CC(O)COc1ccc(Cl)cc1Cl (stereo unspecified)	·	·	–	–	0.504	–
Cc1ccc(CC(=O)NCCN2CCOCC2)cc1	–	–	–	–	–	–
O=C1c2ccccc2N2C(=O)c3ccccc3C2N1Cc1ccccc1 (stereo unspecified)	–	–	–	–	–	–
CC(C)n1ncc2c(C(=O)O)cc(C3CC3)nc21	–	–	–	–	–	–
SMILES	E coli growth-1	AddAB inh	phage Ecoli inh	p-CIP stab down	E coli growth-2	Tat transport
O=C(Cc1ccccc1)NNC(=S)NC(=O)c1cccs1	–	–	–	–	0.452	·
Cc1noc(NS(=O)(=O)c2ccc(N/C=C\C(=O)c3ccncc3)cc2)c1C	–	–	–	–	–	–
Cc1ccc(N2CC(C(=O)NNC(=O)c3ccc(F)cc3)CC2=O)cc1 (stereo unspecified)	–	–	–	·	–	–
O=c1[nH]c2ccccc2n1CCCOc1ccccc1	–	–	–	–	–	–
C(=C\c1nc2ccccc2[nH]1)/c1ccccc1	–	–	–	–	0.53	–
O=c1cc(CSc2nnc(Nc3ccccc3)s2)nc2sccn12	–	–	–	–	–	–
Cc1nc(C)c(C(=O)Nc2cccc(Cl)c2)o1	–	–	–	–	–	–
CCCCCOc1ccc(Br)cc1CSC(=N)N	·	·	–	–	0.48	–
Nc1ccccc1SCc1cn2ccccc2n1	–	–	–	–	–	74.9

Bioassay records deposited in PubChem by several laboratories.
